From PubChem BioAssay
TDP1 cell noCPT = qHTS for Inhibitors of human tyrosyl-DNA phosphodiesterase 1 (TDP1): qHTS in cells in absence of CPT; DT40 Tdp1-/- hTDP1 cells, no CPT, ATP luminescence, 48 h; Potency, µM (series often up to 46.2 µM), without a hit: at the highest dose activity change, negative = growth inhibition, usual class: inhibitors; hit rate 15% among 420,000; also: potency is read from the fitted curve at half-maximal effect; % is scaled to controls: 0 for no effect and ±100 for the full control effect; nearly all actives have a fitted effect of over 55% in size
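Chicken DT40 Tdp1-/- cells stably complemented with human TDP1 were seeded at 400 cells/well with DMSO in place of 20 nM camptothecin. After compound pinning, cells grew at least 48 hr at 37 °C; viability read by CellTiter-Glo luminescence.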
DRD3 antagonist = antagonists of human D3 dopamine receptor. D3R cells, DiscoveRx beta-arrestin luminescence, antagonist mode; active compounds read low. max response, negative = inhibition, %. hit rate 2.5% among 360,000; in the data active = max response below about -50%; inconclusive = no clear call, values can overlap the other calls; also: % is scaled to controls: 0 for no effect and ±100 for the full control effect
Target sequence (P35462 whole entry, looked up): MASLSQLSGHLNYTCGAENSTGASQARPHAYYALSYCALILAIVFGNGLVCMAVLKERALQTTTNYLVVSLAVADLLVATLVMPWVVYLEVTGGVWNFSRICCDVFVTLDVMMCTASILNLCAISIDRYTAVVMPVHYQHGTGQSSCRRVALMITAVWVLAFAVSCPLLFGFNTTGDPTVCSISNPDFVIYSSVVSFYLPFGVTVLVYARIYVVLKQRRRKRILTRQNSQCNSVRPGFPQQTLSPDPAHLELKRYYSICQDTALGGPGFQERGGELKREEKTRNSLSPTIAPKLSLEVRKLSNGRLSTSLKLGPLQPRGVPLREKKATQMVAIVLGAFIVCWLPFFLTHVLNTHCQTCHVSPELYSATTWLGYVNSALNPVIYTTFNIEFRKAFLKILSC
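Cells expressing the human receptor were seeded at 1500 cells/well, incubated overnight at 37 degrees C in 5% CO2, then exposed to library compounds with dopamine controls for 90 minutes at 37 degrees C before luminescent detection.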
IL1B secr inh = blocks inflammasome-driven IL-1 beta release | THP-1 LPS/ATP IL-1B secretion, AlphaLISA, 16 h; active compounds read low | activity change, % at 57.5 µM | hit rate 4.7% among 360,000; in the data active = activity change below about -50%; inconclusive = mostly about -30% to -49%; also: % is scaled to controls: 0 for no effect and ±100 for the full control effect
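Secreted IL-1B measured by AlphaLISA bead assay after 16 h compound exposure of THP-1 cells; compounds (final up to 57.5 uM) added 1 h before LPS (250 ng/mL) and ATP (1.25 mM) stimulation; lower signal means less secretion.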
DRD3 agonist = agonists of human D3 dopamine receptor; AID 652048; max activation, %; hit rate 0.58% among 410,000; D3R DiscoveRx beta-arrestin cells, luminescence, 90 min; P35462; in the data active = max activation above about 30%; also: 0% is about no effect
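Cells at 1500/well, incubated overnight, then treated with pinned compounds (dopamine as control) for 90 min at 37 degrees C. DiscoveRx reagent added for 30 - 60 minutes at room temperature; luminescence read.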
ClpP mod = qHTS Assay for Activators of ClpP. ATP-dependent Clp protease proteolytic subunit (Bacillus subtilis (strain 168)), P80244. purified B. subtilis ClpP, FRET peptide cleavage, 20 min. Potency, µM (highest dose often 57.5 µM), for the others: at the top dose activity change, negative = active. hit rate 1.9% among 340,000. AID 651965, 2013; active = well fitted falling curve with a large enough effect; inconclusive = small, poorly fitted or top-dose-only effect; inactive = no such curve, though single readings can be large or run the other way; also: potency is read from the fitted curve at half-maximal effect; the source files actives as falling curves though it sought activators and does not explain the sign; nearly all actives have a fitted effect of over 65% in size
Target sequence (P80244 whole entry, looked up): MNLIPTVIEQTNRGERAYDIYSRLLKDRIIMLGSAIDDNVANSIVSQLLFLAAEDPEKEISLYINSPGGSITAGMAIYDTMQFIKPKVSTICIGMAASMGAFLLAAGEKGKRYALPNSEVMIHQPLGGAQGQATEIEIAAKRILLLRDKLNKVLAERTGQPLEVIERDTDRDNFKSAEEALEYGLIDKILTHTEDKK
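ClpP 10 microg/mL final, pH 8 Tris/KCl buffer with BSA, glycerol, Tween-20; compound pinned in; FRET-FV substrate; RT 20 min; Ex320/Em430; ΔFRET vs ADEP 5.8 microM, DMSO, no enzyme.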
TDP1 cell CPT = DT40-hTDP1 cell growth loss with CPT. hit rate 12% among 420,000. Potency, µM (top dose mostly 46.2 µM), for inactives: at the top dose activity change, negative = growth inhibition, usual class: inhibitors. AID 686979. chicken DT40 Tdp1-/-;hTDP1 cells + 20 nM CPT, ATP luminescence, 48 h; also: potency is read from the fitted curve at half-maximal effect; % is scaled to controls: 0 for no effect and ±100 for the full control effect; nearly all actives have a fitted effect of over 55% in size
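Cell growth measured by CellTiter-Glo luminescence after a minimum 48 h, 37 C compound exposure with 20 nM CPT in Tdp1-knockout DT40 cells stably expressing hTDP1, seeded 400/well; qHTS titration format.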
The depositor's hits bear a star. This is a sample that favours compounds with a hit; in the whole collection about 21% have one here. Unless noted, calls follow the shape of the dose curve; as a rule, active = well fitted inhibition curve with a large enough effect; inconclusive = small, poorly fitted or top-dose-only effect; inactive = flat fitted curve, though single readings scatter.

What do the screens show for `O=C(c1cccc(Cl)c1)N1CCC(=O)N(C(COCc2cccc(Cl)c2)Cc2ccccc2)CC1` (configuration not stated)?
TDP1 cell noCPT: inconclusive; DRD3 antagonist: -25; IL1B secr inh: inconclusive; DRD3 agonist: -1; ClpP mod: 1%; TDP1 cell CPT: inconclusive

How did O=C(CCS(=O)(=O)c1ccccc1)N(Cc1cccnc1)c1nc2ccc(Cl)cc2s1 do in these assays?
TDP1 cell noCPT: 13µM*; DRD3 agonist: -16; ClpP mod: -3%; TDP1 cell CPT: 5.8µM*

Results for COC(=O)C1=C(C)NC(=O)NC1c1ccc(OC(=O)c2ccco2)cc1 (configuration not stated) ?
TDP1 cell noCPT: -5%; DRD3 antagonist: 0; IL1B secr inh: -1; DRD3 agonist: 2; TDP1 cell CPT: 8%

What do the screens show for `COc1cccc(Nc2ccc(C(=O)O)cc2[N+](=O)[O-])c1`?
TDP1 cell noCPT: 2%; DRD3 antagonist: inconclusive; IL1B secr inh: 6; DRD3 agonist: -12; ClpP mod: 0%; TDP1 cell CPT: -10%

How did COc1ccc(Nc2nc(N)nc(CSc3nc(C)cc(C)n3)n2)cc1 do in these assays?
TDP1 cell noCPT: inconclusive; DRD3 antagonist: -61*; IL1B secr inh: -28; DRD3 agonist: -11; ClpP mod: -25%; TDP1 cell CPT: -1%

How did O=C(Nc1ccc(-c2nc3ccccc3[nH]2)cc1)c1c(F)c(F)c(F)c(F)c1F do in these assays?
TDP1 cell noCPT: -7%; DRD3 antagonist: -11; IL1B secr inh: -7; DRD3 agonist: 8; TDP1 cell CPT: -2%

How did Cc1ccc(-c2nc(CNC(=O)c3cc(C)on3)cs2)cc1 do in these assays?
TDP1 cell noCPT: inconclusive; DRD3 antagonist: 0; IL1B secr inh: 0; DRD3 agonist: 10; ClpP mod: -2%; TDP1 cell CPT: inconclusive

Results for CCCNC(=O)Cn1c(=O)/c(=C\c2ccc(-c3cccc([N+](=O)[O-])c3)o2)s/c1=C\C(=O)C(C)(C)C ?
TDP1 cell noCPT: 23µM*; DRD3 antagonist: -13; IL1B secr inh: 9; DRD3 agonist: -7; ClpP mod: 1%; TDP1 cell CPT: 23µM*

What do the screens show for `O=C(COC(=O)/C=C/c1ccc(Cl)c(Cl)c1)NC1CCS(=O)(=O)C1` (configuration not stated)?
TDP1 cell noCPT: 18µM*; DRD3 antagonist: -15; IL1B secr inh: 0; DRD3 agonist: 2; ClpP mod: 1%; TDP1 cell CPT: 10µM*

What do the screens show for `O=C(CCCCCn1c(SCC(=O)c2ccccc2)nc2ccccc2c1=O)NCc1ccco1`?
TDP1 cell noCPT: 21µM*; DRD3 antagonist: 23; IL1B secr inh: -8; DRD3 agonist: 9; ClpP mod: -3%; TDP1 cell CPT: 8.2µM*

What do the screens show for `CS(=O)(=O)N1CCN(CCN2C(=O)c3cccc4cccc(c34)C2=O)CC1`?
TDP1 cell noCPT: inconclusive; DRD3 antagonist: 5; IL1B secr inh: -12; DRD3 agonist: 2; TDP1 cell CPT: -9%

How did COc1cccc(S(=O)(=O)Nc2ccc3c(c2)[C@@H]2C[C@H](CC(=O)NCCc4ccccc4)O[C@H](CO)[C@@H]2O3)c1 do in these assays?
TDP1 cell noCPT: 16µM*; DRD3 antagonist: -16; IL1B secr inh: -13; DRD3 agonist: -9; ClpP mod: -1%; TDP1 cell CPT: 23µM*

Results for COc1cccc(NC(=O)c2ccccc2-c2ccccc2C(=O)O)c1 ?
TDP1 cell noCPT: 5%; DRD3 antagonist: 17; IL1B secr inh: 42; DRD3 agonist: -4; TDP1 cell CPT: -1%

Results for Cn1c(SCC(=O)N2c3ccccc3Sc3ccccc32)nc2ccccc21 ?
TDP1 cell noCPT: inconclusive; DRD3 antagonist: -13; IL1B secr inh: inconclusive; DRD3 agonist: 3; ClpP mod: -5%; TDP1 cell CPT: inconclusive

What do the screens show for `CCCC(=O)NC(=S)Nc1ccc(N2CCN(C(=O)c3cccs3)CC2)cc1`?
TDP1 cell noCPT: 15µM*; DRD3 antagonist: 4; IL1B secr inh: -85*; DRD3 agonist: 1; ClpP mod: -3%; TDP1 cell CPT: 16µM*

Results for CSc1c(SCc2ccccc2)cnn(-c2ccccc2)c1=O ?
TDP1 cell noCPT: inconclusive; DRD3 antagonist: 12; IL1B secr inh: -98*; DRD3 agonist: -1; ClpP mod: -2%; TDP1 cell CPT: inconclusive

What do the screens show for `COCCn1c(SCC(=O)N2CCCc3ccccc32)nc2c(c1=O)SC(C)C2` (configuration not stated)?
TDP1 cell noCPT: inconclusive; DRD3 antagonist: 26; IL1B secr inh: -24; DRD3 agonist: 12; ClpP mod: 0%; TDP1 cell CPT: inconclusive

Results for CCCCCCCCCCCCCCCCn1cc[n+](CC(C)=O)c1 ?
TDP1 cell noCPT: 1.3µM*; DRD3 antagonist: -24; IL1B secr inh: 22; DRD3 agonist: 3; ClpP mod: 1%; TDP1 cell CPT: 0.65µM*

Results for CC1CC(C)CN(CC(=O)NCCc2ccc(S(N)(=O)=O)cc2)C1 (configuration not stated) ?
TDP1 cell noCPT: 2%; DRD3 antagonist: 17; IL1B secr inh: 2; DRD3 agonist: -2; TDP1 cell CPT: 1%

How did CCOc1ccc(NC(=O)CSc2nc3ccccc3c(=O)n2CCCC(=O)N2CCCC2)cc1 do in these assays?
TDP1 cell noCPT: -28%; DRD3 antagonist: inconclusive; IL1B secr inh: 21; DRD3 agonist: 1; ClpP mod: -1%; TDP1 cell CPT: inconclusive

What do the screens show for `CC1CCc2sc(C(=O)Nc3ccc(C(N)=O)cc3)cc2C1` (configuration not stated)?
TDP1 cell noCPT: -5%; DRD3 antagonist: -1; IL1B secr inh: -70*; DRD3 agonist: 4; TDP1 cell CPT: 5%

What do the screens show for `CCCCCOc1ccc(/C=C/C(=O)Nc2sc(C(C)=O)c(C)c2C(=O)OCC)cc1OC`?
TDP1 cell noCPT: 5.8µM*; DRD3 agonist: -3; ClpP mod: -17%; TDP1 cell CPT: inconclusive

How did CCCc1nn2c(=O)cc(COc3ccc(NC(=O)c4ccco4)cc3)nc2s1 do in these assays?
TDP1 cell noCPT: 21%; DRD3 antagonist: -1; IL1B secr inh: -8; DRD3 agonist: 3; ClpP mod: -1%; TDP1 cell CPT: -19%
